GLD-1 TGE inh – GLD-1-TGE RNA interaction inhibition (C. elegans) | Q17339 | purified GLD-1 + fluorescein TGE RNA, fluorescence polarization | inhibition, % at 5.96 µM | AID 2280 | 320,000 tested, 0.44% active;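 active = percent inhibition above a per-plate cutoff, the plate mean of test compounds plus 3 SD, cut at about 30% in these data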
EBV gp42 block – blocks Epstein-Barr virus glycoprotein 42 binding. AID 1085. Fluorescence polarization binding assay, mP read-out. inhibition, % (tested at 21.74 µM). 220,000 tested, 0.42% active; in the data active = inhibition above about 50%
Bcl-xL primary – inhibitors of human Bcl-xL. GST-Bcl-xL / FITC-Bim BH3 peptide fluorescence polarization. inhibition, % at 10.9 µM. 320,000 tested, 0.7% active;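 active = inhibition above the mean of all tested compounds plus 3 SD, cutoff set per campaign, cut at about 30% in these data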;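 also: inhibitors lower millipolarization by displacing the labeled peptide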
MCL1-BIM inh – inhibitors of human MCL1 binding to BIM-BH3 peptide; inhibition, % at 10.9 µM; 320,000 tested, 0.68% active; GST-MCL1 / FITC-Bim-BH3 fluorescence polarization; Q07820;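 active = inhibition above the mean inhibition of all tested compounds plus 3 SD, set per campaign, cut at about 40% in these data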;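 also: higher means more loss of mP so more displacement of Bim peptide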
MEX-5 binding – C. elegans MEX-5 TCR-2 RNA binding activity; Q9XUB2; MEX-5/FITC-TCR2 RNA binding, fluorescence polarization; hits give low values; activity score (negative = inhibition of binding), % at 10 µM; 300,000 tested, 0.38% active;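 active = inhibition past about -25% in most replicates, and total fluorescence under double the plate's negative control median, limit read from the data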
Target sequence (Q9XUB2 whole entry, looked up): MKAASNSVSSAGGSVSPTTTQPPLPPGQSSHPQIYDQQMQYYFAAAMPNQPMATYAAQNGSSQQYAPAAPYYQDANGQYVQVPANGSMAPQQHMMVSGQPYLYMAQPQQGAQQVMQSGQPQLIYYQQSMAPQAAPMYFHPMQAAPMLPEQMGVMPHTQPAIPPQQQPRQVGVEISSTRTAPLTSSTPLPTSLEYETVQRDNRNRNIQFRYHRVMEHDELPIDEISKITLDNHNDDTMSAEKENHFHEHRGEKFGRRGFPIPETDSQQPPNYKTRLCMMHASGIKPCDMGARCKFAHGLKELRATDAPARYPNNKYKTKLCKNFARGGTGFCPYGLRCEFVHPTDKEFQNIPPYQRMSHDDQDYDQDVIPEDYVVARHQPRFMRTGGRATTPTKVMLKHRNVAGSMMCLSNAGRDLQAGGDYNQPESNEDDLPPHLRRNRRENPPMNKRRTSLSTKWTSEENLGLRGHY
Bcl-xL conf – Bcl-xL (human) inhibition, MCL1 counter-screen confirmation. inhibition, % at 10.9 µM. AID 2166. shares compounds with MCL1-BIM inh. GST-Bcl-xL / FITC-Bim BH3 peptide FP binding. 1,700 tested, 54% active;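 active = inhibition above a cutoff equal to the mean inhibition of all tested compounds plus 3 SD, cut at about 30% in these data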
MCL1 BIM confirm – MCL1-BIM-BH3 interaction inhibition, confirmation. inhibition, % at 10.9 µM. AID 2168. 1,700 tested, 61% active. shares compounds with MCL1-BIM inh. GST-MCL1 / FITC-Bim-BH3 fluorescence polarization;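 active = inhibition above the average of all tested compounds plus 3 SD, cut at about 40% in these data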
Hits are given with their value; – = inactive; ? = inconclusive; · = no result given; + = active, no number. Shown are actives, neighbours in structure and some others; about 1.3% of the full set was active somewhere.

SMILES | GLD-1 TGE inh | EBV gp42 block | Bcl-xL primary | MCL1-BIM inh | MEX-5 binding | Bcl-xL conf | MCL1 BIM confirm
Cc1ccc(NC(=O)c2oc3ccccc3c2NC(=O)C2CCCO2)cc1C (stereo unspecified) | – | – | – | – | – | · | ·
O=C(Cc1ccc(S(=O)(=O)N2CCOCC2)s1)Nc1ccc2c(c1)CCC2 | – | – | – | – | – | · | ·
c1coc(Cn2nnnc2CN2CCN(C3CCCC3)CC2)c1 | – | – | – | 40 | – | – | –
COc1cc2c3nnc(-c4ccc(F)cc4)c-3cn(Cc3cccc(C)c3)c2cc1OC | 50 | – | 96 | 99 | ? | 85 | 90
COc1ccccc1OCCC(=O)NNC(=O)c1ccccc1F | – | · | – | – | · | · | ·
COc1cc2c3nnc(-c4ccc(F)cc4)c-3cn(Cc3cccc(F)c3)c2cc1OC | – | – | 76 | 85 | ? | 82 | 87
Cc1nnc(SCC(=O)Nc2ccc(S(N)(=O)=O)cc2)n(N)c1=O | – | · | · | · | · | · | ·
COC(=O)C1CSc2[nH]c(=O)sc2C1c1ccccc1 (stereo unspecified) | 84 | – | 107 | 119 | -57 | 88 | 109
Cc1nnc(SCC(=O)Nc2sccc2C#N)s1 | – | · | – | 53 | – | – | –
COC(=O)C1=C(C)N=C2SCCC(=O)N2C1/C=C/c1ccccc1 (stereo unspecified) | – | – | – | – | – | · | ·
O=C(CSc1ccc(-c2ccco2)nn1)c1ccccc1 | – | – | – | 42 | – | – | –
COc1ccc(Cl)cc1NC(=O)CSc1nnc(C2CC2)n1C | – | · | – | – | – | · | ·
Cc1cccc(NC(=O)CNC(=O)c2cccc(-n3cccc3)c2)c1C | – | · | – | 49 | – | – | 57
CC1CC=C2C(C#N)=C(N)C(C#N)(C#N)C(c3cccs3)C2C1 (stereo unspecified) | 70 | 52 | 92 | 96 | -31 | 52 | 68
O=C(COC(=O)CCc1ccccc1)NNC(=O)c1ccccc1 | – | · | · | · | · | · | ·
O=C(NNC1=Nc2cccc3cccc1c23)c1ccc(Br)cc1 | – | 60.2 | – | 41.5 | – | 57.1 | 80.5
Cc1nnsc1S(=O)(=O)Cc1ccccc1C(F)(F)F | – | – | – | – | – | · | ·
COc1ccc(NC(=O)c2ccco2)cn1 | 60 | · | 70 | 75 | – | 64 | 86
O=C(/C=C/Nc1cccc(O)c1)c1ccccc1 | – | – | – | – | – | · | ·
O=c1ccc2cc3c([nH]c4ccc(Br)cc43)oc-2c1O | – | – | 46 | 85 | -79 | – | 69
O=C(NCC1CCCO1)c1cc([N+](=O)[O-])ccc1Cl (stereo unspecified) | – | – | – | – | – | · | ·
Cc1ccc(NC(=O)[C@@H]2CCCN2S(=O)(=O)c2ccc(Cl)cc2)cc1 | – | · | · | · | · | · | ·
CCn1cc(C(=O)N2CCCC2)c(=O)c2cc(S(=O)(=O)N3CCOCC3)ccc21 | – | – | – | – | – | · | ·
CCOc1cc(C2C(C#N)=C(N)OC(C)=C2C(C)=O)c(Br)c(Br)c1OC(C)C (stereo unspecified) | – | – | – | – | – | · | ·
N#Cc1cc(Oc2cccc3cccnc23)c(-n2nnc3ccccc32)cc1C#N | 44 | – | 143 | 139 | – | – | –
CCCCCCCCOc1ccc(C2OC34CCCCC3C(C#N)(C#N)C2(C#N)C(=N)O4)cc1 (stereo unspecified) | 107 | – | 157 | 180 | -87 | 107 | 124
CN(c1ccccc1)S(=O)(=O)c1cccc(NS(=O)(=O)c2cccc(C(=O)O)c2)c1 | – | · | – | – | · | · | ·
O=C(O)c1ccccc1C1=Nc2ccc(O)cc2Oc2cc(O)ccc21 | 135 | 84 | 167 | 196 | ? | 142 | 178
CC(CS(=O)(=O)c1cccc2cccnc12)N1CCCCC1 (stereo unspecified) | 40 | – | 62 | 65 | – | 33 | 42

High-throughput results (PubChem BioAssay)
